Data published in PMC5540273 (PLoS ONE, 2017).

Key:
Settings in all cases: concentration: 1 μM, replicates: in singlicate; n = 1
[1] = test system: AAK1
[2] = test system: ABL1-nonphosphorylated
[3] = test system: ABL1-phosphorylated
[4] = test system: ABL2
[5] = test system: ACVR1B
[6] = test system: ACVR1
[7] = test system: ACVR2A
[8] = test system: ACVR2B
[9] = test system: ACVRL1
[10] = test system: T1, ADCK3
T1 construct: gene CABC1

[11] = test system: ADCK4
[12] = test system: AKT1
[13] = test system: AKT2
[14] = test system: AKT3
[15] = test system: ALK
[16] = test system: T2, AMPK-alpha1
T2 construct: gene PRKAA1
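Also: KINOMEscan kinase panel screen.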

Row | Structure (SMILES) | %Inh [1] [%] | %Inh [2] [%] | %Inh [3] [%] | %Inh [4] [%] | %Inh [5] [%] | %Inh [6] [%] | %Inh [7] [%] | %Inh [8] [%] | %Inh [9] [%] | %Inh [10] [%] | %Inh [11] [%] | %Inh [12] [%] | %Inh [13] [%] | %Inh [14] [%] | %Inh [15] [%] | %Inh [16] [%]
1 | CCn1cnc2c(N)ncnc21 [GW345098] | 0 | 33 | 35 | 12 | 0 | 7 | 0 | 0 | 8 | 19 | 0 | 0 | 0 | 0 | 0 | 29
2 | CN(C(=O)c1ccc(-c2cc(-c3c[nH]nc3-c3ccccn3)ccn2)cc1)C1CCOCC1 [GW810083] | 0 | 57 | 0 | 0 | 52 | 0 | 0 | 2 | 0 | 1 | 24 | 0 | 0 | 0 | 17 | 0
3 | N#Cc1ccc(-c2cc(-c3c[nH]nc3-c3ccccn3)ccn2)cc1 [GW693028] | 0 | 7 | 29 | 10 | 56 | 59 | 0 | 40 | 0 | 0 | 20 | 0 | 0 | 0 | 25 | 0
4 | COc1ccc(Nc2nccc(N3CCC(NC(=O)Nc4cc(C)ccc4C)C3)n2)cc1 (centres unmarked) [GSK1379741] | 17 | 0 | 0 | 14 | 0 | 0 | 0 | 0 | 0 | 0 | 32 | 0 | 10 | 0 | 25 | 0
5 | CC(C)(C)n1cnc2c(N)ncnc21 [SKF-97359] | 0 | 37 | 0 | 1 | 0 | 0 | 0 | 0 | 0 | 0 | 31 | 0 | 0 | 0 | 29 | 0
6 | NCC(NC(=O)c1cc(-c2cn[nH]c2)c(-c2ccnc3[nH]ccc23)s1)c1ccccc1.O=C(O)C(F)(F)F.O=C(O)C(F)(F)F (centres unmarked) [GSK1325775] | 86 | 1 | 0 | 0 | 0 | 52 | 15 | 0 | 0 | 52 | 58 | 66 | 23 | 83 | 38 | 17
7 | O=C(NCCCN1CCOCC1)c1cccc(Nc2nccc(Nc3ccc(Oc4ccccc4)cc3)n2)c1 [GW663929] | 8 | 73 | 45 | 47 | 0 | 14 | 0 | 5 | 0 | 15 | 36 | 0 | 11 | 0 | 7 | 0
8 | [2H]C([2H])(c1cccc(C(F)(F)F)c1C)n1ccn2c(=O)nc(N3CCOCC3)cc12 [GSK2336394] | 0 | 0 | 0 | 17 | 0 | 0 | 0 | 1 | 31 | 8 | 28 | 0 | 0 | 0 | 17 | 0
9 | COc1ccc(Nc2nccc(N3CCC(NC(=O)Nc4cccc(C(C)=O)c4)C3)n2)cc1 (centres unmarked) [GSK1379731] | 0 | 0 | 0 | 7 | 0 | 0 | 0 | 11 | 0 | 0 | 11 | 0 | 0 | 0 | 15 | 0
10 | Cc1ccc(NC(=O)c2ccnc(N3CCN(C)CC3)c2)cc1-c1ccc(C(=O)NCC2CC2)cc1 [GW775604] | 0 | 45 | 0 | 0 | 0 | 0 | 16 | 0 | 0 | 1 | 0 | 0 | 0 | 6 | 0 | 0
11 | O=c1cc(N2CCOCC2)nc2n(Cc3cccc(Cl)c3Cl)c(C3CC3)nn12 [GSK2358994] | 14 | 28 | 20 | 5 | 0 | 0 | 0 | 0 | 9 | 11 | 0 | 12 | 0 | 0 | 0 | 5
